Measurements from PubChem BioAssay (NCATS).
Records with an inconclusive call do not appear. A call without a number means that no potency is given here. Activity calls are given as the source filed them. Unless noted, the call rests on the fitted dose curve; in most records, active means well fitted curve in the direction sought with a large enough effect; inconclusive means small, poorly fitted or top-dose-only effect, or another doubt; inactive means no such curve, though single readings can be large; an effect the other way counts as inactive or inconclusive.

Legend:
[1] = P-glycoprotein substrates identified in KB-8-5-11 adenocarcinoma cell line, qHTS therapeutic library screen (AID 1346987); further: nearly all actives have a fitted effect of over 65% in size; further: potency means the concentration at half of the fitted maximal effect
Summary of the method: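 Human cervical adenocarcinoma KB-8-5-11 cells, selected in colchicine to over-express P-gp and assayed without it, were exposed for 72 h to titrated compounds. An ATP-based luminescent viability signal gave AC50.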

[2] = biological target: Glutathione peroxidase 1 (Homo sapiens) (UniProt P07203); test: Primary qHTS Assay for Inhibitors of Recombinant Selenoprotein Glutathione Peroxidase 1 (GPX1) (AID 1845191); further: nearly all actives have a fitted effect of over 65% in size
Summary of the method: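 GPX1 10 nM, GR 100 nM, GSH 1 mM, NADPH 0.5 mM, CHP 0.5 mM (final). 30-min cpd preincubation, RT. Ex340/Em450 read t=0, t=15 min.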

[3] = biological target: Cytochrome P450 3A4 (Homo sapiens) (UniProt P08684); test: qHTS Assay for Activators of Cytochrome P450 3A4 (AID 885); further: nearly all actives have a fitted effect of over 65% in size
Summary of the method: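 Luminescent readout of luciferin formed from 25 uM Luciferin-PPXE (KM level) by 20 nM CYP3A4 in 200 mM KPO4, with 60 min NADPH-driven reaction at room temperature after 10 min compound exposure. Ketoconazole (57 uM) defined 100% inhibition.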

[4] = Confirmation and Secondary Assay for Modulators of Hemoglobin Beta Chain Splicing at IVS2 654 locus (AID 910)
Summary of the method: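 HeLa cells stably carrying EGFP interrupted by mutant beta-globin IVS2-654 intron (CMV-driven) were treated with compound for 2 days at 37C; corrected splicing was scored as total peak GFP intensity per well (488 nm excitation, 500-520 nm emission).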

[5] = Confirmation and Secondary Assay for Modulators of Hemoglobin Beta Chain Splicing at IVS2 705 locus (AID 930);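 further: HeLa cells stably expressing the EGFP-705 splicing reporter; GFP fluorescence per well restored by corrected splicing of the IVS2-705 intron in EGFP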
Summary of the method: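 HeLa cells stably carrying EGFP interrupted by mutant beta-globin intron 2 (IVS2-705) treated 2 days at 37C with compound; 500 nM antisense PNA as control. Correct splicing read as total peak GFP intensity per well by laser-scanning cytometry.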

[6] = qHTS Assay for Lipid Storage Modulators (AID 1519; calls by dose curve); conditions: Drosophila S3 cells, BODIPY lipid droplet/cell ratio, laser cytometry, cells loaded with oleic acid
Summary of the method: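 Cells seeded at 5,000 per well were treated with compounds over a concentration series and loaded with oleic acid (400 uM, as added). Lipid droplet fluorescence (488 nm excitation, 500-530 nm channel) was read by laser-scanning cytometry and normalized to 20 uM Triacsin C.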

[7] = biological target: Ubiquitin carboxyl-terminal hydrolase 1 (Homo sapiens) (UniProt O94782); test: Inhibitors of USP1/UAF1: Pilot qHTS (AID 504865);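 further: rhodamine fluorescence freed from ubiquitin-rhodamine substrate followed over time; top concentration of the series differs between compounds; nearly all actives have a fitted effect of over 35% in size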
Summary of the method: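 USP1/UAF1 complex (1nM) preincubated with compound 15 min at room temperature, then Ub-Rho substrate (150nM final) added. Fluorescence read kinetically at 480/540 nm, 6 reads every 60 seconds. Buffer: 50mM HEPES pH 7.8, 0.5mM EDTA, 0.1 mg/ml BSA, 1mM TCEP, 0.01% Tween-20.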

[8] = Primary qHTS for inhibitors of nuclear receptor binding SET domain protein 2 (NSD2) in an isogenic RCH-ACV NSD2 p.E1099K mutant (9B) (AID 1645876); further: potency means the concentration at half of the fitted maximal effect; nearly all actives have a fitted effect of over 70% in size
[9] = Primary qHTS for inhibitors of nuclear receptor binding SET domain protein 2 (NSD2) in an RCH-ACV wild type WT cells (2C) (AID 1645877); further: potency means the concentration at half of the fitted maximal effect; nearly all actives have a fitted effect of over 70% in size
[10] = test system: Zika virus NS2B-NS3 protease; test: Primary screen GU AMC qHTS for Zika virus inhibitors (AID 1347154); further: nearly all actives have a fitted effect of over 70% in size
Summary of the method: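 Unlinked Zika NS2B hydrophilic domain/NS3 protease domain noncovalent complex (25 nM final) in 10 mM Tris-HCl pH 8.0, 0.01% Tween 20, with AMC peptide substrate. Fluorescence (ex 340, em 450 nm) change over 15 min, room temperature; percent inhibition fitted to 4-parameter Hill equation.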

Sequence of Glutathione peroxidase 1 (Homo sapiens) (P07203 whole entry, looked up): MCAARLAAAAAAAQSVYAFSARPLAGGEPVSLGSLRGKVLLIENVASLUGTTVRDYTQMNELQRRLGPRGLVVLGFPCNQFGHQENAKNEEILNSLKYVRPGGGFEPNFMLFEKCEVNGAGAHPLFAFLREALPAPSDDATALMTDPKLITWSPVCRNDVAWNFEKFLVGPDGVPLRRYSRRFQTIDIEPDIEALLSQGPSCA
Sequence of Ubiquitin carboxyl-terminal hydrolase 1 (Homo sapiens) (O94782 whole entry, looked up): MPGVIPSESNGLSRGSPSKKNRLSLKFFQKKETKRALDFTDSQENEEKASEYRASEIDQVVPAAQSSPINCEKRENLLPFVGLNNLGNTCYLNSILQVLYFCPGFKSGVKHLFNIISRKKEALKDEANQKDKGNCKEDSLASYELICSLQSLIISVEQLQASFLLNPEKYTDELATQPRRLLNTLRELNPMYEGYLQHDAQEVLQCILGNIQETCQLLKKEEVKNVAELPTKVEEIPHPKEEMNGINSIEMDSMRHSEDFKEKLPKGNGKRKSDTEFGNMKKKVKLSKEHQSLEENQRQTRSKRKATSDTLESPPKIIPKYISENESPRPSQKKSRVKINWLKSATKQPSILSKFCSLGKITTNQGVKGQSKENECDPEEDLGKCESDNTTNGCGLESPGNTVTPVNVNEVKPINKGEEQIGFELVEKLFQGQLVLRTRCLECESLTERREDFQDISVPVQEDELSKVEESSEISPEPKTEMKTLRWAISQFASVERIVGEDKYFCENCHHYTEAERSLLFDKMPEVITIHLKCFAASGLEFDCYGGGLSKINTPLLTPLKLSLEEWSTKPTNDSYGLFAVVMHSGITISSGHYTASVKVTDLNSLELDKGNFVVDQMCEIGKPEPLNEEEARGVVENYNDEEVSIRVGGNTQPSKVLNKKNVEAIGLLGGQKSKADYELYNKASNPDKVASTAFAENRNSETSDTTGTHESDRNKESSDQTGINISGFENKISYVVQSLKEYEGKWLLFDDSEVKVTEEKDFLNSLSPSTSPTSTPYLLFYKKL
Sequence of Cytochrome P450 3A4 (Homo sapiens) (P08684 whole entry, looked up): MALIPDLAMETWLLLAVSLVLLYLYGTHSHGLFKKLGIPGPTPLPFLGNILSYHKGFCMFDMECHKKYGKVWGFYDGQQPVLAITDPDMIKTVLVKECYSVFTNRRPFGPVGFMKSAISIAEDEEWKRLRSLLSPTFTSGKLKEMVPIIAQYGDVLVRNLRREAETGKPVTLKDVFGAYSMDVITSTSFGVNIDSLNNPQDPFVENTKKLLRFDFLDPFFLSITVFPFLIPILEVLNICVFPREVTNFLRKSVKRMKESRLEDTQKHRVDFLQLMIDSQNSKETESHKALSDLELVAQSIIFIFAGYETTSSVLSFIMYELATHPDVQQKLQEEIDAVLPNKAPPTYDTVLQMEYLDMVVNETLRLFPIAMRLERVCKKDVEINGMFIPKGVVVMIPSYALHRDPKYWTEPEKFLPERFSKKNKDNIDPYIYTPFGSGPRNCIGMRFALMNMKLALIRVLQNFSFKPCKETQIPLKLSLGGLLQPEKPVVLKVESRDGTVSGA

For `O=C(/C=C/c1cccnc1)c1ccncc1`, the Potency [1] was “inactive” and the Potency [2] was “inactive”.

With `COc1cc(O)c2c(=O)c(O)c(-c3ccc(O)c(O)c3)oc2c1` the Potency [3] was “inactive”, the outcome [4] was “inactive” and the outcome [5] was “inactive”. The activity change, negative = inhibition ([6]; at 57.5 µM (top of the series)) was 4.09% (inactive), the max response ([6]; measured here: cell count channel max response) was -9.74% and the max response ([6]; measured here: lipid channel max response) was -5.25%. The Potency [7] was “inactive”, the Potency [1] was “inactive” and the Potency [8] was 10.3 µM (active). The Potency [9] was 14.6 µM (active) and the Potency [2] was “inactive”.

For `O=C1NC(=O)c2cc(Nc3ccc(F)cc3)c(Nc3ccc(F)cc3)cc21`, the Potency [1] was 14.6 µM (active), the Potency [10] was “inactive” and the Potency [2] was “inactive”.
